Consider six molecules from PubChem BioAssay (EPA / NIEHS).

Structures are written as SMILES. Inconclusive results are not listed. Where a structure was tested more than once in an assay, its records may differ in their call. The source made the active and inactive calls. How the source made its calls, unless noted: active means hit-call score of the fitted dose curve at least 0.9, where 1 is the maximum; inconclusive means response in the unintended direction; inactive means score below 0.9.

Assay [1] addresses Retinoic acid receptor alpha (Homo sapiens) (UniProt P10276). The experiment in a line: ATG_DR5_RAR_CIS: Attagene CIS-FACTORIAL HepG2 Assay for human Retinoic Acid Receptor Alpha (RARE), DR5 submotif (AID 2282934; active means hit-call score of the fitted dose curve at least 0.9, where 1 is the maximum; inactive means score below 0.9). The settings on record: HepG2 Attagene cis-factorial RARE DR5 reporter, mRNA; actives raise or lower the signal. The method in brief:
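Transfected HepG2 reporter cells are exposed to chemicals for 24 h. Then RNA is extracted and the DR5 element reporter transcript is measured by RT-PCR and capillary electrophoresis, with bidirectional curve fitting relative to DMSO.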

Assay [2] has as its target Bile acid receptor (Homo sapiens) (UniProt Q96RI1). The experiment in a line: ATG_IR1_CIS: Attagene CIS-FACTORIAL HepG2 Assay for human Nuclear Receptor Subfamily 1 Group H Member 4 (NR1H4), IR1 submotif (AID 2282946; active means hit-call score of the fitted dose curve at least 0.9, where 1 is the maximum; inactive means score below 0.9). Particulars: IR1 reporter transcription, actives raise or lower the signal. The method, boiled down: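 Readout: reporter transcript levels by RT-PCR with fluorescent capillary electrophoresis, from HepG2 cells transiently transfected with multiplexed cis-regulated reporters and dosed 24 h. Gain- or loss-of-signal fitted versus DMSO negative control.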

The target of assay [3] is Nuclear receptor subfamily 1 group I member 3 (Homo sapiens) (UniProt Q14994). The assay can be described thus: ATG_CAR_TRANS: Attagene TRANS-FACTORIAL HepG2 Assay for human Constitutive Androstane Receptor (CAR) (AID 2282969).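 Further: activators raise reporter mRNA above DMSO so AC50 marks induction.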 The settings on record: HepG2 Attagene TRANS-FACTORIAL CAR reporter. The method in brief:
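Steps: transient transfection of HepG2 with multiple GAL4-UAS reporter units; 24 h compound incubation; RNA isolation, RT-PCR, 6-FAM primer extension, HpaI digest; capillary electrophoresis. Gain-of-signal relative to DMSO negative control.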

The target in assay [4] is Hepatocyte nuclear factor 4-alpha (Homo sapiens) (UniProt P41235). The experiment in a line: ATG_HNF4a_TRANS: Attagene TRANS-FACTORIAL HepG2 Assay for human Hepatocyte Nuclear Factor 4 alpha (HNF4a) (AID 2282982). Particulars: HepG2 HNF4a transactivation reporter, mRNA readout. The method, boiled down:
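Using HepG2 liver cells transfected with GAL4-UAS reporter units, chemical-induced mRNA increases were assessed after 24 hours. Fluorescent RT-PCR fragments were separated by capillary electrophoresis and compared with DMSO negative controls.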

For assay [5], the target named is human Peroxisome Proliferator-activated Receptor alpha (PPARa), PPARA (gene 5465) (UniProt Q07869). The experiment in a line: ATG_PPARa_TRANS: Attagene TRANS-FACTORIAL HepG2 Assay for human Peroxisome Proliferator-activated Receptor alpha (PPARa) (AID 2283001).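 On AC50: potency for gain of reporter signal over DMSO so agonist or activator.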 The method, boiled down:
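Exposure: 24 h, transiently transfected HepG2 cells. Endpoint: GAL4-UAS reporter mRNA, RT-PCR with capillary electrophoresis fluorescence. Baseline: DMSO; increases fitted.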

Assay [6] deals with human RAR-related Orphan Receptor beta (RORb), RORB (gene 6096) (UniProt Q92753). The assay can be described thus: ATG_RORb_TRANS: Attagene TRANS-FACTORIAL HepG2 Assay for human RAR-related Orphan Receptor beta (RORb) (AID 2283010). The method, boiled down:
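Multiplexed transcription-factor reporter assay: HepG2 cells transiently carrying NR-Gal4/GAL4-UAS constructs, 24 h treatment, mRNA quantified by RT-PCR plus capillary electrophoresis fluorescence; activity scored as induction over DMSO.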

Assay [7] has as its target Oxysterols receptor LXR-alpha (Homo sapiens) (UniProt Q13133). The assay can be described thus: ATG_LXRa_TRANS: Attagene TRANS-FACTORIAL HepG2 Assay for human Liver X Receptor alpha (LXRa) (AID 2282980). Particulars: HepG2 Attagene TRANS reporter, LXRa transactivation. The method in brief:
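Transfect HepG2 with GAL4-UAS multiplex reporter constructs (TRANS format, chimeric receptor-GAL4); treat 24 h; extract RNA, reverse-transcribe, PCR-amplify, FAM-label, HpaI-digest; resolve fragments by capillary electrophoresis. Upward response vs DMSO.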

Assay [8] has as its target Oxysterols receptor LXR-beta (Homo sapiens) (UniProt P55055). The assay can be described thus: ATG_LXRb_TRANS: Attagene TRANS-FACTORIAL HepG2 Assay for human Liver X Receptor beta (LXRb) (AID 2282981). Particulars: HepG2 Attagene TRANS GAL4-LXRb reporter, mRNA. The method, boiled down: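 Liver-derived HepG2 cells transfected with Gal4-responsive reporters were dosed for 24 h. Activation was scored as rise in reporter mRNA, by RT-PCR and capillary electrophoresis, above DMSO baseline.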

Assay [9] addresses Nuclear receptor subfamily 4 group A member 2 (Homo sapiens) (UniProt P43354). The experiment in a line: ATG_NURR1_TRANS: Attagene TRANS-FACTORIAL HepG2 Assay for human Nuclear Receptor Related Protein 1 (NURR1) (AID 2282985). Particulars: HepG2 Attagene TRANS reporter, mRNA readout. The method, boiled down: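 Chimeric NR-Gal4 proteins were expressed in human HepG2 cells bearing GAL4-UAS reporter units, and induced reporter mRNA was quantified 24 h post-dosing by RT-PCR and capillary electrophoresis.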

Assay [10] concerns the target human Peroxisome Proliferator-activated Receptor delta (PPARd), PPARD (gene 5467) (UniProt Q03181). The experiment in a line: ATG_PPARd_TRANS: Attagene TRANS-FACTORIAL HepG2 Assay for human Peroxisome Proliferator-activated Receptor delta (PPARd) (AID 2283002). The method, boiled down: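 Measured quantity: GAL4-UAS reporter transcript induction in HepG2 after 24 h chemical dosing, with NR-Gal4 chimeras supplied by transient transfection. Detection by RT-PCR and capillary electrophoresis; upward fit against DMSO.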

The target in assay [11] is human RAR-related Orphan Receptor gamma (RORg), RORC (gene 6097) (UniProt P51449). The experiment in a line: ATG_RORg_TRANS: Attagene TRANS-FACTORIAL HepG2 Assay for human RAR-related Orphan Receptor gamma (RORg) (AID 2283011).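 On AC50: potency for induction of reporter transcripts above DMSO so activators.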 The method in brief: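 First, HepG2 liver cells were transfected with GAL4-UAS-driven reporter constructs and the RORg-Gal4 fusion. Next, they were treated with chemical for 24 h. Finally, reporter mRNA was quantified by RT-PCR and capillary electrophoresis, with upward activity fitted against DMSO.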

Assay [12] in a line: ATG_XTT_Cytotoxicity: Cytotoxicity Assessment in the Attagene TRANS-FACTORIAL HepG2 Assay (AID 2283584). The method, boiled down:
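Cells: human HepG2, transiently transfected with MRTU reporter constructs. Exposure 24 h. Readout: XTT, cell number. Baseline/neg ctrl DMSO; loss-of-signal scored.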

A short description of assay [13]: TOX21_p53_BLA_p2_viability: Viability Assessment in the Tox21 HCT-116 p53 Agonism Beta-lactamase Assay, Phase 2 (AID 2283591).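 Further: compound exposure lasted 16 h at 37 °C; actives lower the ATP signal meaning cytotoxicity.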 The method in brief:
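HCT-116 p53-bla cells (4000/well) rested 5 h at 37C, then received compounds in DMSO (217-fold dilution) for 16 h at 37C, 5% CO2. After the CCF4 read, CellTiter-Glo was added; ATP luminescence was read after 30 min at room temperature.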

The nature of assay [14]: TOX21_p53_BLA_p3_viability: Viability Assessment in the Tox21 HCT-116 p53 Agonism Beta-lactamase Assay, Phase 3 (AID 2283593).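 Further: cells exposed to compound for 16 h before reading.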 The method in brief:
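HCT-116 cells (4000/well) rested 5 h at 37C, then got DMSO compounds by pin tool (217-fold dilution) for 16 h at 37C, 5% CO2. After the bla read, CellTiter-Glo was added and luminescence read at 30 min, room temperature.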

Assay [15] concerns the target Cellular tumor antigen p53 (Homo sapiens) (UniProt P04637). The experiment in a line: TOX21_p53_BLA_p3_ratio: Tox21 HCT-116 p53 Agonism Beta-lactamase Assay, Ratio, Phase 3 (AID 2283596). The method, boiled down: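 Cells were seeded at 4000/well, rested 5 h at 37C, then dosed with DMSO compound solutions (217-fold dilution) for 16 h. CCF4-AM substrate was loaded for 2 h at room temperature, and the 460/530 nm emission ratio was fitted for gain of signal versus DMSO.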

Assay [16] in a line: TOX21_p53_BLA_p4_viability: Viability Assessment in the Tox21 HCT-116 p53 Agonism Beta-lactamase Assay, Phase 4 (AID 2283597).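 Further: hits lower the luminescence signal meaning cytotoxicity.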 The method in brief: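 Readout: ATP luminescence (CellTiter-Glo), measured 30 min after reagent addition at RT. The reagent followed a 2 h CCF4-AM incubation, and the cells had been exposed to compound for 16 h at 37C.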
The nature of assay [17]: CCTE_Harrill_HTTr_Viability_MCF7: CCTE's 6-hour Cell Viability Assessment for the High-Throughput Transcriptomics (HTTr) Platform, in MCF-7 cells cultured in DMEM + 10% fetal bovine serum, Harrill Lab (AID 2284010; active means hit-call score of the fitted dose curve at least 0.9, where 1 is the maximum; inactive means score below 0.9). The method, boiled down: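 Eight-point concentration series, six-hour exposure. Propidium iodide exclusion imaged to assess membrane integrity as a cytotoxicity readout; bidirectional fitting was done with DMSO as negative control and activity baseline.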

A short description of assay [18]: ATG_GAL4_TRANS: Attagene TRANS-FACTORIAL HepG2 Assay for GAL4 (Internal Marker) (AID 2282976). The settings on record: HepG2 Attagene TRANS GAL4 internal marker reporter. The method, boiled down:
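First, HepG2 cells were transfected with reporter units under GAL4-UAS control. Next, they were treated with chemical for 24 h. Finally, RNA was reverse-transcribed, PCR-amplified, FAM-labelled and resolved by capillary electrophoresis, with induction scored against DMSO.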

For assay [19], the target named is Nuclear receptor subfamily 1 group I member 2 (Homo sapiens) (UniProt O75469). The assay can be described thus: ATG_PXR_TRANS: Attagene TRANS-FACTORIAL HepG2 Assay for human Pregnane X Receptor (PXR) (AID 2283008). The method, boiled down:
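Transient HepG2 transfectants carrying multiplexed reporter transcription units; PXR activity read through a Gal4 chimera. 24 h exposure. RT-PCR/CE fluorescence; upward curve fit referenced to DMSO.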

The target in assay [20] is human Vitamin D Receptor (VDR), VDR (gene 7421) (UniProt P11473). The experiment in a line: ATG_VDR_TRANS: Attagene TRANS-FACTORIAL HepG2 Assay for human Vitamin D Receptor (VDR) (AID 2283022). The method, boiled down: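 Steps: transfect HepG2 with GAL4-UAS-driven reporter constructs; dose compounds 24 h; isolate RNA, reverse-transcribe, PCR-amplify with 6-FAM-labelled primer extension and HpaI digestion; quantify fragments by capillary electrophoresis relative to DMSO.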
Sequence of human Vitamin D Receptor (VDR), VDR (gene 7421) (P11473 whole entry, looked up, the tested form may be a part): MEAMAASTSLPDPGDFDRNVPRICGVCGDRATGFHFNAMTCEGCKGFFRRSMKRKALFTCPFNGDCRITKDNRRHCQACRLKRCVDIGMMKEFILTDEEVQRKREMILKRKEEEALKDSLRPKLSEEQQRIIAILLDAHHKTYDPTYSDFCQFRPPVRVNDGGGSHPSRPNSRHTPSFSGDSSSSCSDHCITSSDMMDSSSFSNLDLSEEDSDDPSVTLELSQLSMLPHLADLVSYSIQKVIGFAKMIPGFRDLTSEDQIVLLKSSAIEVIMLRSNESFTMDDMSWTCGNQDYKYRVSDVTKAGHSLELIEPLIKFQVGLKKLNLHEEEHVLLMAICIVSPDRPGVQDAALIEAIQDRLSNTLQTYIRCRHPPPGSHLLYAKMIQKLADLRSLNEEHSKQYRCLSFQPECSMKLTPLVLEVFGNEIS

Sequence of human RAR-related Orphan Receptor beta (RORb), RORB (gene 6096) (Q92753 whole entry, looked up, the tested form may be a part): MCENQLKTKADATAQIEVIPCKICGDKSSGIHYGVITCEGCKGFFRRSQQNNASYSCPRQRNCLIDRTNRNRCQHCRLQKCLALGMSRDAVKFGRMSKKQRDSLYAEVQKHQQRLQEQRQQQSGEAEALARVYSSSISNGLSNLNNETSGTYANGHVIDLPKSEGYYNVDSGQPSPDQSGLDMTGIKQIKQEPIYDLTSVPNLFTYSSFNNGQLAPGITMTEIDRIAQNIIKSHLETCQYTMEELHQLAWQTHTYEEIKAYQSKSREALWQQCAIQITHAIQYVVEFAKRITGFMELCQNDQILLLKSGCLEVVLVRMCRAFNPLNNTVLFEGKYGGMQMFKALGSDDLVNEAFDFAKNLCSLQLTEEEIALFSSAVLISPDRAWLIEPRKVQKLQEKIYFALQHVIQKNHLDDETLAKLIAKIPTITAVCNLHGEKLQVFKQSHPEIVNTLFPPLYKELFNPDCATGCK
Sequence of Oxysterols receptor LXR-alpha (Homo sapiens) (Q13133 whole entry, looked up, the tested form may be a part): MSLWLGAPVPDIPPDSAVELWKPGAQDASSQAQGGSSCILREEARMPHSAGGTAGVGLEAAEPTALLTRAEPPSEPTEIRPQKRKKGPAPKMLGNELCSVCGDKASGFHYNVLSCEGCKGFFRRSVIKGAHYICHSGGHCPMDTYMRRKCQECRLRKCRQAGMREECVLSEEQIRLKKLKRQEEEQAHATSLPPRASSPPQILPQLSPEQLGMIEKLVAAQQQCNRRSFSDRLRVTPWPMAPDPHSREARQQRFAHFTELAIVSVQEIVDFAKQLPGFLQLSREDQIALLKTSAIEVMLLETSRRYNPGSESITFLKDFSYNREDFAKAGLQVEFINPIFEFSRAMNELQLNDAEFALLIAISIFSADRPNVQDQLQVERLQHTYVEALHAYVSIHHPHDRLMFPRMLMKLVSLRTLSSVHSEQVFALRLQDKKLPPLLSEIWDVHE
Sequence of Retinoic acid receptor alpha (Homo sapiens) (P10276 whole entry, looked up): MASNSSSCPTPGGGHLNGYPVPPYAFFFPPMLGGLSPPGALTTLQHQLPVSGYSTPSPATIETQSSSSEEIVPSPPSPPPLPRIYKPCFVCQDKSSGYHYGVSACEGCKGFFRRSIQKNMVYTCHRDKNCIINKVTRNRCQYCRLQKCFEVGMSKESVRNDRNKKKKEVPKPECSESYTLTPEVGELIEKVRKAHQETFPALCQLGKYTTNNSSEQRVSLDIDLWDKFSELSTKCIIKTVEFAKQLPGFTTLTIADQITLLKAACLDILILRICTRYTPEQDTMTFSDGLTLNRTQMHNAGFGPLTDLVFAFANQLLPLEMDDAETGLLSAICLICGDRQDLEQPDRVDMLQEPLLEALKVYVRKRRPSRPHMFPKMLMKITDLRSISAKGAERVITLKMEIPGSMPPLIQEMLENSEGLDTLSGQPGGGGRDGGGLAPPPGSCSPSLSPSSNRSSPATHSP
Sequence of Cellular tumor antigen p53 (Homo sapiens) (P04637 whole entry, looked up): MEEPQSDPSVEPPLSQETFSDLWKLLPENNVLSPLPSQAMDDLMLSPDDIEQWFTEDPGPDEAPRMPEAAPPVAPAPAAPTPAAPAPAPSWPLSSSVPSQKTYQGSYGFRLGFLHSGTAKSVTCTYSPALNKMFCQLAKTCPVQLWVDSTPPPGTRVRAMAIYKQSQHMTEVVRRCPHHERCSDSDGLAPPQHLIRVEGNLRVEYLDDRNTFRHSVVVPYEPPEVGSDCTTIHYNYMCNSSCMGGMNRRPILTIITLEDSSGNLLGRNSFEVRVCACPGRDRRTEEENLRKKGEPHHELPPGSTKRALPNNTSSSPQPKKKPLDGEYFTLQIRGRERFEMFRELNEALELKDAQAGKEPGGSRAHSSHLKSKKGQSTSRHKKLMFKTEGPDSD
Sequence of human Peroxisome Proliferator-activated Receptor alpha (PPARa), PPARA (gene 5465) (Q07869 whole entry, looked up, the tested form may be a part): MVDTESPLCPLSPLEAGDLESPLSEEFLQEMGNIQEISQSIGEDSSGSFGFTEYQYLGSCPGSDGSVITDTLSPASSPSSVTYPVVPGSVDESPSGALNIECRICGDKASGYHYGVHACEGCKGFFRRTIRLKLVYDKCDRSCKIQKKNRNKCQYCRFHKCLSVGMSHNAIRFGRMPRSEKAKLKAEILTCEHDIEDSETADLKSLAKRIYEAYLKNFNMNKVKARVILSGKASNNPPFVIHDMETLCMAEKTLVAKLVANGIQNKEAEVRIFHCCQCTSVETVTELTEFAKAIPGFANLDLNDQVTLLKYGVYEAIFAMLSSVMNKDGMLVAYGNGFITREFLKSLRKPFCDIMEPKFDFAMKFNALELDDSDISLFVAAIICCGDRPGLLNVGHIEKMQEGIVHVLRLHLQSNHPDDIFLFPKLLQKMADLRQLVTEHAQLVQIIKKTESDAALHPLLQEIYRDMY
Sequence of human Peroxisome Proliferator-activated Receptor delta (PPARd), PPARD (gene 5467) (Q03181 whole entry, looked up, the tested form may be a part): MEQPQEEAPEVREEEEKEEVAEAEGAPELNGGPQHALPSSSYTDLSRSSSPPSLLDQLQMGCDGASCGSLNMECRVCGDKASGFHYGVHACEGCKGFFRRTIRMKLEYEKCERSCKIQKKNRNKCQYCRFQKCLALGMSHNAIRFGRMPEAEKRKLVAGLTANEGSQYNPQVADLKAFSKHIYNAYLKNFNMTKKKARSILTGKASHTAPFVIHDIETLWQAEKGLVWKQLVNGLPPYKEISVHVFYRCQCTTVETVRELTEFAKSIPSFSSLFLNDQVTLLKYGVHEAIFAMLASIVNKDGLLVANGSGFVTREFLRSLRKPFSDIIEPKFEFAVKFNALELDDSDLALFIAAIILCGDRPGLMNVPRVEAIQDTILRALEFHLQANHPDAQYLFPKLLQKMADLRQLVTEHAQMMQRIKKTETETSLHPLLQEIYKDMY
Sequence of human RAR-related Orphan Receptor gamma (RORg), RORC (gene 6097) (P51449 whole entry, looked up, the tested form may be a part): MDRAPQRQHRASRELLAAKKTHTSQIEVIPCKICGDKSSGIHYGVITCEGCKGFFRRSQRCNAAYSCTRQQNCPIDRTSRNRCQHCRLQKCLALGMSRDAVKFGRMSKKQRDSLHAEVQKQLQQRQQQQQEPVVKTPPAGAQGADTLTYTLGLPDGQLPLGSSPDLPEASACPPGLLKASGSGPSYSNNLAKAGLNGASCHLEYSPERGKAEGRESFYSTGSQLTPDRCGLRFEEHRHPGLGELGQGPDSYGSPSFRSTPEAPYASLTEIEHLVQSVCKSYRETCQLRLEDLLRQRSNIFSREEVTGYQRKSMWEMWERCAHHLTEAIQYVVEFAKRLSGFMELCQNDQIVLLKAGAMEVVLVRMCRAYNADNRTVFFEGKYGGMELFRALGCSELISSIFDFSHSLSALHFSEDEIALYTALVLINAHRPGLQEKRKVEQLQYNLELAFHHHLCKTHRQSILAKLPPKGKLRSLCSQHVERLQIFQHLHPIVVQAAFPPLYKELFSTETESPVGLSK
Sequence of Nuclear receptor subfamily 1 group I member 3 (Homo sapiens) (Q14994 whole entry, looked up, the tested form may be a part): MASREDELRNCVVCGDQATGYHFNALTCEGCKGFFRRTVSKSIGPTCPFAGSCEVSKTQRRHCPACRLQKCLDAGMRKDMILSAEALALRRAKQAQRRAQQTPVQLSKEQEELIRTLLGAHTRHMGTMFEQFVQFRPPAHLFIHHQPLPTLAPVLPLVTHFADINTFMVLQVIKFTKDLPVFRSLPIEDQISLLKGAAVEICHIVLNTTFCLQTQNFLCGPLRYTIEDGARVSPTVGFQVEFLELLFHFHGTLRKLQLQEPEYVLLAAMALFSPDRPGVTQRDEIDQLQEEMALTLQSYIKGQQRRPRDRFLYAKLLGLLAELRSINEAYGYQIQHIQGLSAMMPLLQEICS
Sequence of Nuclear receptor subfamily 4 group A member 2 (Homo sapiens) (P43354 whole entry, looked up, the tested form may be a part): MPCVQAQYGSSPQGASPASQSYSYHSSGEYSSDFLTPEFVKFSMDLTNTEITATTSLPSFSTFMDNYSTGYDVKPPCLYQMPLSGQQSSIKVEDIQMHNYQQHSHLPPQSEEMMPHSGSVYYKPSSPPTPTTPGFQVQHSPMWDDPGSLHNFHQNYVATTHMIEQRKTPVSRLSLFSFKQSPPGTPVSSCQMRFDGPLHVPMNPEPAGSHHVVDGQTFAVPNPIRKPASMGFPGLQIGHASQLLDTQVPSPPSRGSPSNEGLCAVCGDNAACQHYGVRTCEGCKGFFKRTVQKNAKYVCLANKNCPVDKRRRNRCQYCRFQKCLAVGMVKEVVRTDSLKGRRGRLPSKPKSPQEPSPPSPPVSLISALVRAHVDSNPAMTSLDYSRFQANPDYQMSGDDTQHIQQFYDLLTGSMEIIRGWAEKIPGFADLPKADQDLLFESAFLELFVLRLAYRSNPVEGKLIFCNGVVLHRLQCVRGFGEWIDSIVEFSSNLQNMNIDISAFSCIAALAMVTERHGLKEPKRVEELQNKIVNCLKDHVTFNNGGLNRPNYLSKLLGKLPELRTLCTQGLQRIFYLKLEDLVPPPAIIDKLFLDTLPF

Regarding `ClC1=C(Cl)[C@]2(Cl)[C@@H]3[C@@H](Cl)[C@H](Cl)C[C@@H]3[C@@]1(Cl)C2(Cl)Cl`, the call in [1], in assay [2], in assay [3], in assay [4], in assay [5] and in assay [6] was inactive.

On to `O=C(CCl)c1ccccc1`, for which the call in assay [1], in assay [7], in [8], in [9], in assay [10] and in assay [6] was inactive. Also, the result in [12], in [13], in [14], in assay [15], in [16] and in assay [17] was inactive. Besides, the AC50 in [5] is 50.2 µM (active); in assay [11] it was 62 µM (active); in assay [15], 64.3 µM (active).

For `CCOC(=O)COc1ccc(Cl)cc1Cl`, the outcome in [1], in [3], in assay [18], in [10], in assay [19] and in assay [12] was inactive. Besides, the call in assay [13], in assay [14], in [15] and in [17] was inactive.

For the molecule `Nc1c(Cl)c(Cl)c(Cl)c(Cl)c1Cl`, the outcome in assay [1], in assay [7], in [9], in assay [5], in [10] and in [20] was inactive. The results for the half-maximal activity concentration (AC50) in assay [3] and in assay [8] were 27.3 µM (active) and 26.1 µM (active), respectively.

Consider `N#CCNCC#N`, for which the result in assay [18], in assay [9], in assay [5], in assay [10], in [6] and in assay [11] was inactive. The result in [20] was inactive.

As to `Oc1ccc(Cl)cc1`, the molecule was classed as inactive in [1], in assay [3], in assay [7], in assay [11], in assay [20] and in assay [12]. Moreover, the molecule was called inactive in [13], in [15], in assay [16] and in [17].

The AC50 is the concentration at which the activity in the assay is half-maximal.
